Inconclusive results are not listed. The source made the active and inactive calls. Unless noted, calls come from the whole dose curve; as a rule, active = well fitted curve in the direction sought with a large enough effect; inconclusive = small, poorly fitted or top-dose-only effect, or another doubt; inactive = no such curve, though single readings can be large; an effect the other way counts as inactive or inconclusive.

Test [1] can be described thus: qHTS Assay for Identifying Gametocytocidal Compounds (AID 743244).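 Note: % is set by controls: 0 for no effect and ±100 for the full control effect; actives lower the fluorescent signal which means gametocytes are killed.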 As to conditions: P. falciparum 3D7 stage III-V gametocytes, alamarBlue, 72 h; max response: stronger effect = lower value. Summed up:
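P. falciparum 3D7 stage III–V gametocytes (20,000 cells/well) were exposed to compounds for 72 h at 37 °C, 5% CO2. AlamarBlue was then added for 24 h; decreased resorufin fluorescence (Ex 525/Em 598 nm) indicated loss of viability.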
In general terms: Quantitative high-throughput screening tests each substance at several concentrations.

Test [2] is described as follows: Primary qHTS for Huh7 cytotoxicity: counterscreen for inhibitors of MERS-S pseudotyped particle cell entry (AID 1479147; calls by dose curve; note: % is set by controls: 0 for no effect and ±100 for the full control effect). The settings on record: outcome: dose series up to 57.1 µM unless noted.
The nature of test [3]: Primary qHTS for inhibitors of MERS-S pseudo-typed particle cell entry (AID 1479149; calls by dose curve; note: nearly all actives have a fitted effect of over 60% in size).
Test [4] in a line: Primary qHTS for Vero E6 cytotoxicity: counterscreen for inhibitors of SARS-S pseudo-typed particle cell entry (AID 1479150; calls by dose curve; note: % is set by controls: 0 for no effect and ±100 for the full control effect). As to conditions: outcome: dose series up to 57.1 µM unless noted.
The nature of test [5]: Cytotoxicity counterscreen for inhibitors of SARS-CoV-2 cell entry (AID 1645845; calls by dose curve; note: nearly all actives have a fitted effect of over 50% in size). Summed up:
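ATP-content luminescence (ATPLite 1step, 15 min RT) read after 48 h compound exposure of Expi293F cells stably expressing human ACE2; normalized to cells-only wells and media-only wells.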
In general terms: Counterscreens check selectivity or assay interference.

Test [6] in a line: Primary qHTS to identify inhibitors of SARS-CoV-2 cell entry (AID 1645846; calls by dose curve; note: nearly all actives have a fitted effect of over 45% in size). As to conditions: activity change, negative = inhibition: at 57.1 µM (top of the series) unless noted. Summed up:
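Luminescence readout (Bright-Glo luciferase) 48 h after pseudoparticle addition. HEK293-ACE2 cells, 1500/well; compound pre-incubation 1 h; Normalized to spike PP and bald PP.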

In test [7] the target is Glutathione peroxidase 1 (Homo sapiens) (UniProt P07203). As to the kind of experiment: Primary qHTS Assay for Inhibitors of Recombinant Selenoprotein Glutathione Peroxidase 1 (GPX1) (AID 1845191). Note: nearly all actives have a fitted effect of over 65% in size. Summed up:
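NADPH consumption tracked by fluorescence at 340/450 nm between t=0 and t=15 min, room temperature. Final mix: 10 nM GPX1, 100 nM glutathione reductase, 1 mM GSH, 0.5 mM NADPH, 0.5 mM cumene hydroperoxide, 0.01% BSA; 30 min compound–enzyme preincubation.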

In test [8] the target is Phospholipid hydroperoxide glutathione peroxidase GPX4 (Homo sapiens) (UniProt P36969). Nature of the test: Primary qHTS Assay for Inhibitors of Recombinant Selenoprotein Glutathione Peroxidase 4 (GPX4) (AID 1845192). Note: % is set by controls: 0 for no effect and ±100 for the full control effect; nearly all actives have a fitted effect of over 65% in size. Summed up: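 NADPH consumption followed by fluorescence at 340/450 nm, t=0 and after 15 min at room temperature. Reaction started with cumene hydroperoxide (0.5 mM final) after 30 min compound–GPX4 preincubation; final 200 nM GPX4, 100 nM GR, 1 mM GSH, 0.5 mM NADPH.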

The subject of the next test is KB-3-1. Nature of the test: Cytotoxic Profiling of Annotated Libraries Using Quantitative High-Throughput Screening (AID 1296008). Note: nearly all actives have a fitted effect of over 60% in size. Note: potency is the fitted concentration of half-maximal effect. The settings on record: Five cell lines viability, CellTiter-Glo ATP luminescence, 48-72 h; max response: stronger effect = lower value. Summed up:
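Cytotoxicity was measured as CellTiter-Glo ATP luminescence, read after 10 min at room temperature. Compound treatment of the cells lasted 48 or 72 hr at 37 degrees Celsius in a qHTS format.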
A general note: Cellular ATP, detected with luciferase, serves as a proxy for viable cell number.

In the next test the test system is astro. As to the kind of experiment: Drug repurposing screens with cells derived from glioblastoma tumor samples (AID 1345199). Note: % is set by controls: 0 for no effect and ±100 for the full control effect; nearly all actives have a fitted effect of over 40% in size. As to conditions: viability, ATP luminescence, 48 h; series mostly up to 45.9 µM. Summed up:
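Primary testing used CD133+ neurospheres from four GBM patients, seven concentrations, 48 h exposure and ATP-based viability; confirmation added three slower-growing patient lines.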

Test [9] is described as follows: P-glycoprotein substrates identified in KB-8-5-11 adenocarcinoma cell line, qHTS therapeutic library screen (AID 1346987). Note: potency is the fitted concentration of half-maximal effect; nearly all actives have a fitted effect of over 65% in size. Summed up: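 In this qHTS, P-gp-rich KB-8-5-11 cells received library compounds across a concentration range. Viability was quantified by luminescence after 72 h at 37 degree C.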
The subject of test [10] is Zika virus NS2B-NS3 protease (unlinked complex). As to the kind of experiment: Primary screen GU Rhodamine qHTS for Zika virus inhibitors: Unlinked NS2B-NS3 protease assay (AID 1347159). Note: % is set by controls: 0 for no effect and ±100 for the full control effect; nearly all actives have a fitted effect of over 60% in size. Summed up: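 Enzyme 25 nM in Tris-HCl pH 8.0 + 0.01% Tween 20; compounds up to 114 microM, 15 min RT dark; + Rhod110 substrate 1.5 microM; read t0 and 15 min; delta fluorescence → % inhibition → 4-parameter Hill fit.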

Test [11] has as its system Zika virus NS2B-NS3 protease (linked construct). Nature of the test: Primary screen NINDS Rhodamine qHTS for Zika virus inhibitors (AID 1347160). Note: % is set by controls: 0 for no effect and ±100 for the full control effect; nearly all actives have a fitted effect of over 55% in size. Summed up: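 Enzyme (25 nM, linked NS2B-NS3) was preincubated 15 min with compound in 10 mM Tris-HCl pH 8.0, 0.01% Tween 20. Rhodamine110 substrate (1.5 microM) was then added and fluorescence read at start and after 15 min.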

Test [12] addresses Calcium and integrin-binding protein 1 (Homo sapiens) (UniProt Q99828). As to the kind of experiment: Primary qHTS for Identification of Calcium Integrin Binding Protein 1 (CIB1) Competitor (AID 1508620).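 Note: GST tagged CIB1 binding a fluorescein labelled alphaIIb integrin peptide tracer; top concentration of the series differs between compounds; % is set by controls: 0 for no effect and ±100 for the full control effect.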 Summed up: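 CIB1-GST (1 uM final) and compound incubated 15 min at room temperature before adding FITC-alphaIIb peptide tracer (100 nM final). Competition for binding read by fluorescence polarization (ex 480, em 540) after another 15 min at room temperature.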

A short description of test [13]: Primary qHTS for inhibitors of nuclear receptor binding SET domain protein 2 (NSD2) in an isogenic RCH-ACV NSD2 p.E1099K mutant (9B) (AID 1645876). Note: potency is the fitted concentration of half-maximal effect; nearly all actives have a fitted effect of over 70% in size.
The target of test [14] is Luciferin 4-monooxygenase (Photinus pyralis) (UniProt P08659). Nature of the test: Primary firefly luciferase (FLuc) qHTS assay for identification of artifact compounds. (AID 1845220). Note: nearly all actives have a fitted effect of over 60% in size. As to conditions: outcome: dose series up to 54.1 µM unless noted. Summed up: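 FLuc 10 nM; luciferin 10 uM; ATP 10 uM; Tris-acetate pH 7.6, Mg-acetate 10 mM; 15 min RT preincubation; 5 min reaction; luminescence.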

In test [15] the test system is Nanoluciferase (engineered Oplophorus gracilirostris luciferase). As to the kind of experiment: Primary Nanoluciferase (NLuc) qHTS assay for identification of artifact compounds. (AID 1845222).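 Note: NLuc secreted into diluted conditioned medium of S16 cells; 0% = DMSO and -100% = no enzyme.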 Summed up: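 NLuc from S16 cell medium (1:55) plus test compounds, 15 min, room temperature. Luminescence after Nano-Glo (1:100) addition, 5 min.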
The nature of test [16]: Primary redox qHTS assay for identification of artifact compounds. (AID 1845223).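 Note: 0% = DMSO and 100% = reference compound.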 Summed up: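 Redox-cycling detection via DTT (250 uM final) oxidation coupled to Amplex Red (25 uM)/HRP (250 mU/mL) in HBSS. 15 min preincubation plus 30 min after DTT, room temperature. Ex/Em 525/598 nm; 4-parameter Hill fit against DMSO and 10 uM DA3003.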
Another test relates to CRL-7250. As to the kind of experiment: qHTS assay to identify novel small-molecules to repurpose for Merkel cell carcinoma treatment (AID 1296009). The settings on record: MCC and control cell lines, CellTiter-Glo viability, 72 h; series mostly up to 92 µM. Summed up: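 Cell viability measured by CellTiter-Glo following 72 hr compound treatment at 37 degree celsius, with NPC and MIPE libraries tested in 8- and 11-point concentration series.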

For another test, the system named is HeLa. Nature of the test: Primary qHTS to identify gynecologic anti-cancer compounds using libraries of approved drugs and bioactive compounds (AID 1345084). Note: potency is the fitted concentration of half-maximal effect; nearly all actives have a fitted effect of over 55% in size. As to conditions: Gynecologic cancer cell panel viability, ATPlite luminescence, 48 h; series mostly up to 57.5 µM. Summed up:
(§1)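 Cells, 1,000 per well, were allowed to settle for 16 h at 37 C before compound addition. Five concentrations were tested for 48 h, and viability was read by ATPlite luminescence after 15 min at room temperature.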

A further test has as its system JEG-3. The test is described as above. The settings on record: Gynecologic cancer cell panel viability, ATPlite luminescence, 48 h; series mostly up to 57.5 µM. Summed up:
as §1

The target in test [17] is Cytochrome P450 1A2 (Homo sapiens) (UniProt P05177). As to the kind of experiment: p450-cyp1a2 (AID 410; calls by dose curve;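 note: -100% = full effect of reference inhibitor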). Summed up: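 20nM CYP1A2, 100uM Luciferin-ME (=Km), 100mM KPO4; cpd 10 min RT; +NADPH regen, 60 min RT; stop/detect 20 min; luminescence. Normalized to furafylline 57 uM = full inhibition.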
The target of test [18] is Mitogen-activated protein kinase 10 (Mus musculus) (UniProt Q61831). Nature of the test: JNK3 AlphaScreen Assay (AID 530; active = well fitted curve in either direction with a large enough effect, not every such curve was filed as active;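 note: kinase came from lysate of stimulated human HepG2 cells; signal reports phosphorylation of biotinylated GST-cJun 1-79 at Ser73 with 10 µM ATP; % is set by controls: 0 for no effect and ±100 for the full control effect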). Summed up: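 Kinase buffer: 20 mM Tris-HCl pH 7.6, 10 mM MgCl2, 1 mM DTT, 0.1 mM Na3VO4, 0.01% Tween-20; ATP 10 uM. Substrate biotin-GST-cJun(1-79), enzyme from activated HepG2 lysates. Detection by Ser73 phospho-antibody AlphaScreen.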
For test [19], the target named is 3',5'-cyclic-AMP phosphodiesterase 4B (Homo sapiens) (UniProt Q07343). Nature of the test: qHTS Assay for Inhibitors of PDE-IV (AID 607; active = well fitted activation curve with a large enough effect in the main read-out, with a control signal flat, not every such curve was filed as active; note: % of control where 0% means no effect). Summed up:
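The readout is membrane depolarisation from a cAMP-sensing CNG channel, detected with a potential dye at ex 535/em 590. Cells were HEK293-derived (endogenous PDE-IV) at 1000 cells/well, titrated up to 22.9 uM final.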

Test [20] can be described thus: qHTS Assay for Lipid Storage Modulators (AID 1519; calls by dose curve). The settings on record: Drosophila S3 cells, BODIPY lipid droplet/cell ratio, laser cytometry, cells loaded with oleic acid. Summed up:
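Cells seeded at 5,000 per well were treated with compounds over a concentration series and loaded with oleic acid (400 uM, as added). Lipid droplet fluorescence (488 nm excitation, 500-530 nm channel) was read by laser-scanning cytometry and normalized to 20 uM Triacsin C.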

The target in test [21] is Ubiquitin carboxyl-terminal hydrolase 1 (Homo sapiens) (UniProt O94782). As to the kind of experiment: Inhibitors of USP1/UAF1: Pilot qHTS (AID 504865).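 Note: rhodamine fluorescence freed from ubiquitin-rhodamine substrate followed over time; top concentration of the series differs between compounds; % is set by controls: 0 for no effect and ±100 for the full control effect; nearly all actives have a fitted effect of over 35% in size.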 Summed up:
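USP1/UAF1 complex (1nM) preincubated with compound 15 min at room temperature, then Ub-Rho substrate (150nM final) added. Fluorescence read kinetically at 480/540 nm, 6 reads every 60 seconds. Buffer: 50mM HEPES pH 7.8, 0.5mM EDTA, 0.1 mg/ml BSA, 1mM TCEP, 0.01% Tween-20.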

In test [22] the target is DNA dC->dU-editing enzyme APOBEC-3G (Homo sapiens) (UniProt Q9HC16). As to the kind of experiment: qHTS for inhibitors of Vif-A3G interactions: Validation (AID 588379). Note: 0% is about no effect. Summed up: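 Yellow fluorescence (Ex 488, Em 500-530) of Vif-coexpressing HeLa A3G-eYFP cells, scanned by Acumen cytometer, reports blocked A3G degradation. Cells plated at 700/well overnight at 37 deg C before compound addition, then a further overnight compound incubation at 37 deg C.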

A short description of test [23]: qHTS for Inhibitors of the Functional Ribonucleoprotein Complex (vRNP) of Lassa (LASV) Arenavirus: LASV Primary Screen - GLuc reporter signal (AID 1347082; calls by dose curve; tested in HEK293 reporter line).
The nature of test [24]: qHTS for Inhibitors of the Functional Ribonucleoprotein Complex (vRNP) of Lassa (LASV) Arenavirus: Viability assay - alamar blue signal for LASV Primary Screen (AID 1347083; calls by dose curve; tested in HEK293 reporter line; note: % is set by controls: 0 for no effect and ±100 for the full control effect; nearly all actives have a fitted effect of over 80% in size).
The nature of test [25]: qHTS for Inhibitors of the Functional Ribonucleoprotein Complex (vRNP) of Lymphocytic Choriomeningitis Arenaviruses (LCMV): Viability assay - alamar blue signal for LCMV Primary Screen (AID 1347085; calls by dose curve; tested in HEK293 reporter line; note: % is set by controls: 0 for no effect and ±100 for the full control effect; nearly all actives have a fitted effect of over 80% in size).
Test [26] addresses Nucleoprotein (Lymphocytic choriomeningitis virus (strain Armstrong)) (UniProt P09992). As to the kind of experiment: qHTS for Inhibitors of the Functional Ribonucleoprotein Complex (vRNP) of Lymphocytic Choriomeningitis Arenaviruses (LCMV): LCMV Primary Screen - GLuc reporter signal (AID 1347086; calls by dose curve; note: % is set by controls: 0 for no effect and ±100 for the full control effect; nearly all actives have a fitted effect of over 70% in size).
The subject of test [27] is Zika virus NS2B-NS3 protease. As to the kind of experiment: Primary screen GU AMC qHTS for Zika virus inhibitors (AID 1347154).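 Note: 0% = no-inhibitor control and -100% = no-enzyme control; nearly all actives have a fitted effect of over 70% in size.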 Summed up: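 Fluorogenic AMC-substrate cleavage by noncovalent NS2B-NS3 protease complex (25 nM, pH 8.0 Tris buffer with Tween 20) followed for 15 minutes at room temperature (~20% conversion). Percent inhibition from ex340/em450 signal change, fitted by 4-parameter Hill equation.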

Test [28] in a line: Primary qHTS for small molecule stabilizers of the endoplasmic reticulum resident proteome: Secreted ER Calcium Modulated Protein (SERCaMP) assay (AID 1508630). Note: % is set by controls: 0 for no effect and ±100 for the full control effect. Summed up: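 The SH-SY5Y reporter protocol was run at 3 concentrations up to 38.3 uM (primary) or 11 concentrations (follow-up): 16 h compound, 100 nM thapsigargin for 4 h, then extracellular luciferase luminescence.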

Sequence of Glutathione peroxidase 1 (Homo sapiens) (P07203 whole entry, looked up): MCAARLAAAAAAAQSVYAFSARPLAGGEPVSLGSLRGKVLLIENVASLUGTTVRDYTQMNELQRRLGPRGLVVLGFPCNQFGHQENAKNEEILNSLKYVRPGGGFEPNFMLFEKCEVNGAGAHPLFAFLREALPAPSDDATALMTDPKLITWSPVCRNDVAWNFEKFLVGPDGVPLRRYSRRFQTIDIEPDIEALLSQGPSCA
Sequence of Phospholipid hydroperoxide glutathione peroxidase GPX4 (Homo sapiens) (P36969 whole entry, looked up): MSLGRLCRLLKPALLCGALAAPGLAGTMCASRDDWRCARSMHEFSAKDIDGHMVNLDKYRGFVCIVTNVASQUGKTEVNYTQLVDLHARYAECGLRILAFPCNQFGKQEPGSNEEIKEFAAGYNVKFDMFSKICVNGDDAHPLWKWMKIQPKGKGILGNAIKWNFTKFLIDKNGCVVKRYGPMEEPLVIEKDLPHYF
Sequence of Ubiquitin carboxyl-terminal hydrolase 1 (Homo sapiens) (O94782 whole entry, looked up): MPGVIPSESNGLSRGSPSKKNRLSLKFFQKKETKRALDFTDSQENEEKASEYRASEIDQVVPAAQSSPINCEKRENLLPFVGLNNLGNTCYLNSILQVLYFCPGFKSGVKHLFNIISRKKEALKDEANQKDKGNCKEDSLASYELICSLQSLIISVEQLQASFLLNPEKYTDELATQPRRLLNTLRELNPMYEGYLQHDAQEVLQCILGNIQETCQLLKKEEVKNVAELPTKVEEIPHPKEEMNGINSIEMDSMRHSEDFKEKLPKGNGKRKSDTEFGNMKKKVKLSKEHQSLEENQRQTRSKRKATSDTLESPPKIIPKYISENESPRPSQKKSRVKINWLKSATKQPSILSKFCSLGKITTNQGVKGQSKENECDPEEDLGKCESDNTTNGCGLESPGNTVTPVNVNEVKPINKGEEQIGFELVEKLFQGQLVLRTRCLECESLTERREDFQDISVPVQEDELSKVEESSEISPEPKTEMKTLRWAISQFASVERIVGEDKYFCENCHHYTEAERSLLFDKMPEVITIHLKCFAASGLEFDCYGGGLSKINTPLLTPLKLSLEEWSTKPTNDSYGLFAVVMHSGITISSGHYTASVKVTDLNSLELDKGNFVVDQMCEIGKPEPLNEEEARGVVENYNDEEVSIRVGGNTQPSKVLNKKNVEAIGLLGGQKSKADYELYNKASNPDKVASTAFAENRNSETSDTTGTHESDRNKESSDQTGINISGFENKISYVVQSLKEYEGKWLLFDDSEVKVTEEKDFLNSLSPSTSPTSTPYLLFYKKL
Sequence of Cytochrome P450 1A2 (Homo sapiens) (P05177 whole entry, looked up): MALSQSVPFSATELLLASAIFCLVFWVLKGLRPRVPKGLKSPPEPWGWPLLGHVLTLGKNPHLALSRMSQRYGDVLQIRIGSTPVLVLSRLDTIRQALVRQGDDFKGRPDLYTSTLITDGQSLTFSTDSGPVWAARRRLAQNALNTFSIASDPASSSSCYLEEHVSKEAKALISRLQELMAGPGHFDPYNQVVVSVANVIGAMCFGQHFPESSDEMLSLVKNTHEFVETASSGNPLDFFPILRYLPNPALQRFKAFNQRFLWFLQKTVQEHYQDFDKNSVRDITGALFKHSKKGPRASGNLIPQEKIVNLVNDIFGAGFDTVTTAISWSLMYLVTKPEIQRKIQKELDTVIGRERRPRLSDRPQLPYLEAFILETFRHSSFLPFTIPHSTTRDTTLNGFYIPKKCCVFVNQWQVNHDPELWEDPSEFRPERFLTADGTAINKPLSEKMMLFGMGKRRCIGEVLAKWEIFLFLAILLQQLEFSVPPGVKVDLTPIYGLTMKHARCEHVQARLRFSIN
Sequence of Calcium and integrin-binding protein 1 (Homo sapiens) (Q99828 whole entry, looked up): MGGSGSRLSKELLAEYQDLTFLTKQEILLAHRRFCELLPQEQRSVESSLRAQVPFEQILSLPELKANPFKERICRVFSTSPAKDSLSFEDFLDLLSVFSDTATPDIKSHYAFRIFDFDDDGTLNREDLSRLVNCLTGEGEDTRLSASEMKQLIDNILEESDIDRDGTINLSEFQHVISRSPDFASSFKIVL
Sequence of DNA dC->dU-editing enzyme APOBEC-3G (Homo sapiens) (Q9HC16 whole entry, looked up): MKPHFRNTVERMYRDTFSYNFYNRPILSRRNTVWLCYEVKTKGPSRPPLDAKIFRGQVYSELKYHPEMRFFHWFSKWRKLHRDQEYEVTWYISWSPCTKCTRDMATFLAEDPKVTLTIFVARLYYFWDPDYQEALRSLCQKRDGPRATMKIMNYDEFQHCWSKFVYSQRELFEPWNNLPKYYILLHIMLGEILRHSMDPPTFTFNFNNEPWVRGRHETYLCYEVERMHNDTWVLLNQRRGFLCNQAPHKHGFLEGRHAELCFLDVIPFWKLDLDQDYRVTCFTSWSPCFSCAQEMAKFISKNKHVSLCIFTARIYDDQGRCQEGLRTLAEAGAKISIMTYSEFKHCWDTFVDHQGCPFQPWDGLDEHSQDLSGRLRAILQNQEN
Sequence of Nucleoprotein (Lymphocytic choriomeningitis virus (strain Armstrong)) (P09992 whole entry, looked up): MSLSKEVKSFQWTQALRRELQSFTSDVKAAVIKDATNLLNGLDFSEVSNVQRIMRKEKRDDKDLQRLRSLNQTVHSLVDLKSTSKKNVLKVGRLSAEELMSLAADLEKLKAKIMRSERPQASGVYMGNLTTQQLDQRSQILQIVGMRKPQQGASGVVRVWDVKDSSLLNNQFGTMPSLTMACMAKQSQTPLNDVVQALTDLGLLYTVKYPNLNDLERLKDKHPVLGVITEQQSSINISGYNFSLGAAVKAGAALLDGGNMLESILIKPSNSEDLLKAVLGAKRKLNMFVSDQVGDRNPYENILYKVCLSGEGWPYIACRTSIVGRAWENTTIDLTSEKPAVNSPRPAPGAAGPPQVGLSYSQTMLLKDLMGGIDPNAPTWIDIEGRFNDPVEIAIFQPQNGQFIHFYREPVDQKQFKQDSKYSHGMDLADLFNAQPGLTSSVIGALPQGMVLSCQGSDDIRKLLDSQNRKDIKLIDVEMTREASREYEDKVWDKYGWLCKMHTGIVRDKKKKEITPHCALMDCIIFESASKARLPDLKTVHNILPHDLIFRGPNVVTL
Sequence of 3',5'-cyclic-AMP phosphodiesterase 4B (Homo sapiens) (Q07343 whole entry, looked up): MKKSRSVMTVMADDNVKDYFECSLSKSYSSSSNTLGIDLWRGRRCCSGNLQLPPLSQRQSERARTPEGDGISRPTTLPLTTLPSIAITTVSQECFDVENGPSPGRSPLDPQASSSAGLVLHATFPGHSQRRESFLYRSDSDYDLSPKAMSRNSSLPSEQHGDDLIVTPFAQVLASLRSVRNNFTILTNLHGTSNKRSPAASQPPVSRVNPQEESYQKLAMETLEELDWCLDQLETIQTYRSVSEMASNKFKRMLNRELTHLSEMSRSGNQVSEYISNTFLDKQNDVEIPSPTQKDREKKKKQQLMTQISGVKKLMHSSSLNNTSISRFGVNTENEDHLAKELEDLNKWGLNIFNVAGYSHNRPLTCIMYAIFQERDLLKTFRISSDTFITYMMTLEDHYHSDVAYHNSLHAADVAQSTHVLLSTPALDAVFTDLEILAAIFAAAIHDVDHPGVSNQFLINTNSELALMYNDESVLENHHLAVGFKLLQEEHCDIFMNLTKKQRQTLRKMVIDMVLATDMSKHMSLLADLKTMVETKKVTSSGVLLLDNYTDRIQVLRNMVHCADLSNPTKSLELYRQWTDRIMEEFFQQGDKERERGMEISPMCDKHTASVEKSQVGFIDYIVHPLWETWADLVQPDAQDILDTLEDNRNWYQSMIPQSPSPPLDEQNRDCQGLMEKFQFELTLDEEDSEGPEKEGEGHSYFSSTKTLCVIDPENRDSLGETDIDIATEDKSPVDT

As to `CC(C)=CCN1CC[C@]2(C)c3cc(O)ccc3C[C@H]1[C@H]2C`, the max response in [1] was 2.13% (inactive); in the test with KB-3-1, -17.1% (inactive). Further, the molecule was called inactive in test [2] and in [4]. Moreover, the Potency result (in [3]; in test [5]; in [7]; in [8]; in the test on astro) was “inactive” throughout. Further, the activity change, negative = inhibition in test [6] was -30.2% [at 114 µM].

Consider `Fc1cc(F)c2c(c1)[C@H]1C=CC[C@H]1C(c1cccnc1)N2` (stereo partly specified), for which the Potency in test [9] was 4.61 µM (active); in [13], 6.49 µM (active); in the test on KB-3-1, 4.11 µM (active); in the test with CRL-7250, 4.61 µM (active); in the test with HeLa it was 14.1 µM (active); in the test with JEG-3 it was 25.1 µM (active). For the same molecule, the Potency result in test [10], in test [11], in [12], in test [7], in test [8] and in test [15] was “inactive” throughout. Also, the Potency entry in [16] is “inactive”. Also, the call in test [14] was inactive.

As for `Clc1ccc([C@@H]2C[C@H]3CC[C@@H]2N3)cn1`, the Potency result in [17], in test [19], in test [21], in test [22], in [23] and in [24] was “inactive” each time. Moreover, the Potency entry (in test [25]; in [26]; in test [27]; in test [28]; with astro) was “inactive” throughout. Besides, the outcome in [18] was inactive. In test [20] (at 57.5 µM (top of the series)), the activity change, negative = inhibition is -3.65% (inactive). In addition, the max response in test [20] (measured here: cell count channel max response) is 0.171%; in test [20] (measured here: lipid channel max response) it was -1.79%; in test [1], 7.9% (inactive); with KB-3-1, -6.98% (inactive).

(Values after PubChem BioAssay (NCATS).)
